Consider 39 molecules from the supplement of paper PMC10127200.

Where a name gives a salt, the structure may show the parent alone.

The test system of the first experiment is 786-O. Nature of the experiment: Euclidean distance of Cell Painting phenotypic profile (signed KS, 77 features) to DMSO centroid (dimensionless distance); 5 or 10 uM (library dependent); higher = stronger phenotypic change vs DMSO (phenoactivity). The note with it: 48 h. The essentials: (§1)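 Five cancer lines and a healthy fibroblast line received library compounds at 10 or 5 uM (library-dependent, 0.1% DMSO final) for 48 h. Stained cells were imaged confocally at 20X (9 fields/well). Harmony extracted 77 features, each scored as a signed Kolmogorov-Smirnov statistic against same-plate vehicle wells. Profiles were plate-position corrected, correlation-weighted and replicate-averaged at the top dose. Phenoactivity is the Euclidean distance from each profile to the median vehicle profile.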
In turn, `CN(C)CC(c1ccc(O)cc1)C1(O)CCCCC1` (stereo not drawn) [Desvenlafaxine] showed an Euclidean distance of 0.678.
In the case of `O=C1C[C@@H](c2ccc(O[C@@H]3O[C@H](CO)[C@@H](O)[C@H](O)[C@H]3O)cc2)Oc2cc(O)ccc21` [Liquiritin], the Euclidean distance is 1.07.
Turning to `OC[C@H]1O[C@@H](Oc2cc(O)cc(/C=C/c3ccc(O)cc3)c2)[C@H](O)[C@@H](O)[C@@H]1O` [Polydatin], the Euclidean distance amounted to 1.21.
On the same count and under the same terms, under `NC(=O)NCCC[C@H](N)C(=O)O` [L-Citrulline] stands 1.08; under `NS(=O)(=O)c1cc2c(cc1Cl)N=C(CSCc1ccccc1)NS2(=O)=O` [Benzthiazide], 1.33.
In turn, `CCC(=O)NS(=O)(=O)c1ccc(-c2c(-c3ccccc3)noc2C)cc1` [Parecoxib Sodium] returned an Euclidean distance of 0.662.
The molecule `COc1cc(C(=O)O)ccc1NC(=O)[C@@H]1N[C@@H](CC(C)(C)C)[C@](C#N)(c2ccc(Cl)cc2F)[C@H]1c1cccc(Cl)c1F` [Idasanutlin (RG-7388)] displayed an Euclidean distance of 1.61.
Take `O=C1CCCC(=O)C1C(=O)c1ccc(C(F)(F)F)cc1[N+](=O)[O-]` [Nitisinone]: the Euclidean distance is 1.12.
As for `Cc1cn[nH]c1` [Fomepizole], the Euclidean distance amounted to 0.803.
In turn, `CC(C)(C)c1cc(/C=C(\C#N)C(N)=S)cc(C(C)(C)C)c1O` [Tyrphostin AG 879] returned an Euclidean distance of 1.54.
The same measure, in the same setting: under `CN1CC[C@H](c2c(O)cc(O)c3c(=O)cc(-c4ccccc4Cl)oc23)[C@H](O)C1` [Flavopiridol HCl] stands 3.1; under `COc1ncc(-c2ccc3nccc(-c4ccnnc4)c3c2)cc1NS(=O)(=O)c1ccc(F)cc1F`, 4.98; under `C[C@@H](NCCCc1cccc(C(F)(F)F)c1)c1cccc2ccccc12` [Cinacalcet HCl], 1.32.
The molecule `CO[C@@H]1[C@H](OC(=O)/C=C/C=C/C=C/C=C/C(=O)O)CC[C@]2(CO2)[C@H]1[C@@]1(C)O[C@@H]1CC=C(C)C` [Fumagillin] displayed an Euclidean distance of 2.75.
On to `O=c1[nH]c(=O)n([C@H]2C[C@H](O)[C@@H](CO)O2)cc1C(F)(F)F` [Trifluridine], for which the Euclidean distance came to 2.89.
Molecule `O=C(Nc1ccccc1)Nc1ccc(-c2ccc(C(=O)[C@@H]3CCC[C@H]3C(=O)O)cc2)cc1` returned an Euclidean distance of 0.735.
Same read-out and setting: under `N#Cc1cc(CN2CCC(Nc3ncnc4sc(Cl)cc34)CC2)ccc1F` stands 0.974; under `COc1ccc(C2=N[C@@H](c3ccc(Cl)cc3)[C@@H](c3ccc(Cl)cc3)N2C(=O)N2CCNC(=O)C2)c(OC(C)C)c1` [Nutlin-3], 1.4.
In the case of `O=NN(CCCl)C(=O)NCCCl` [Carmustine], the Euclidean distance is 1.97.
Still for that read-out and setting: under `C=CC(=O)N1CC[C@H](n2nc(C#Cc3cc(OC)cc(OC)c3)c3c(N)ncnc32)C1` stands 2.21.
On the same count and under the same terms, under `Cc1cc(OCc2nnc(SC3CCCC3)n2-c2cccnc2)ccc1-c1ccc(S(C)(=O)=O)cc1` stands 3.57; under `C=CCc1cccc(/C=N/NC(=O)CN2CCN(Cc3ccccc3)CC2)c1O`, 2.25.
Regarding `NC(=O)N1CCC(CC(=O)N2CCC([C@H]3c4ncc(Br)cc4CCc4cc(Cl)cc(Br)c43)CC2)CC1` [Lonafarnib], the Euclidean distance stood at 2.24.
Molecule `COC(=O)CCC(=O)CN` [Methyl Aminolevulinate Hydrochloride] returned an Euclidean distance of 1.52.
`O=C1N=C(O)NC1(c1ccccc1)c1ccccc1` [Phenytoin sodium] displayed an Euclidean distance of 0.57.
In turn, `O=C1OC(CN2CCOCC2)CN1/N=C/c1ccc([N+](=O)[O-])o1` (stereo not drawn) [Furaltadone HCl] came in with an Euclidean distance of 0.929.
Same read-out and setting: under `CNC(=O)c1cc(Oc2ccc3nc(N[C@@H]4CCCC[C@H]4O)sc3c2)ccn1` stands 0.859; under `Cc1cnc(NC(=O)C2=C(O)c3ccccc3S(=O)(=O)N2C)s1` [Meloxicam], 0.664; under `CN(C)CCCOc1nn(Cc2ccccc2)c2ccccc12` [Benzydamine HCl], 1.26.
`O=C(NCCCNc1nc(Nc2cccc(NC(=O)N3CCCC3)c2)ncc1I)c1cccs1` came in with an Euclidean distance of 2.35.
Regarding `N[C@@H](C(=O)N[C@@H]1C(=O)N2C(C(=O)O)=C(Cl)CS[C@H]12)c1ccccc1` [Cefaclor], the Euclidean distance worked out at 1.19.
`Cc1[nH]nc2ccc(-c3cncc(OC[C@@H](N)Cc4ccccc4)c3)cc12` came in with an Euclidean distance of 4.66.
On to `O=C1Nc2ccccc2/C1=C1/Nc2ccccc2C1=O` [Indirubin], for which the Euclidean distance stood at 1.05.
The molecule `N[C@@H](CCC(=O)O)C(=O)O` [(S)-Glutamic acid] showed an Euclidean distance of 1.39.
On the same count and under the same terms, under `CC(=O)NS(=O)(=O)c1ccc(N)cc1` [Sulfacetamide sodium salt hydrate] stands 1.2.
As to `Cc1cc(-c2ccccc2)nnc1NCCN1CCOCC1` [Minaprine dihydrochloride], the Euclidean distance was 0.893.
Molecule `COc1cc2c(cc1OC)[C@@H]1Cc3ccc(OC)c(OC)c3CN1CC2` [Rotundine] had an Euclidean distance of 1.84.
In the case of `NC(=O)NC1NC(=O)NC1=O` (stereo not drawn) [Allantoin], the Euclidean distance turned out to be 0.856.
On the same count and under the same terms, under `O=C(Nc1ccccc1)c1cc([N+](=O)[O-])ccc1Cl` stands 0.848.

In another experiment the test system is A549. Described as above. As to conditions: 48 h. The method, boiled down: as §1
`CN(C)CC(c1ccc(O)cc1)C1(O)CCCCC1` (stereo not drawn) [Desvenlafaxine] came in with an Euclidean distance of 0.707.
`O=C1C[C@@H](c2ccc(O[C@@H]3O[C@H](CO)[C@@H](O)[C@H](O)[C@H]3O)cc2)Oc2cc(O)ccc21` [Liquiritin] registered an Euclidean distance of 0.817.
For `OC[C@H]1O[C@@H](Oc2cc(O)cc(/C=C/c3ccc(O)cc3)c2)[C@H](O)[C@@H](O)[C@@H]1O` [Polydatin], the Euclidean distance was 2.03.
In turn, `NC(=O)NCCC[C@H](N)C(=O)O` [L-Citrulline] showed an Euclidean distance of 0.895.
`NS(=O)(=O)c1cc2c(cc1Cl)N=C(CSCc1ccccc1)NS2(=O)=O` [Benzthiazide]: the Euclidean distance came out at 1.17.
In turn, `CCC(=O)NS(=O)(=O)c1ccc(-c2c(-c3ccccc3)noc2C)cc1` [Parecoxib Sodium] showed an Euclidean distance of 0.521.
Same read-out and setting: under `COc1cc(C(=O)O)ccc1NC(=O)[C@@H]1N[C@@H](CC(C)(C)C)[C@](C#N)(c2ccc(Cl)cc2F)[C@H]1c1cccc(Cl)c1F` [Idasanutlin (RG-7388)] stands 1.57; under `O=C1CCCC(=O)C1C(=O)c1ccc(C(F)(F)F)cc1[N+](=O)[O-]` [Nitisinone], 0.58; under `Cc1cn[nH]c1` [Fomepizole], 0.542.
Same read-out and setting: under `CC(C)(C)c1cc(/C=C(\C#N)C(N)=S)cc(C(C)(C)C)c1O` [Tyrphostin AG 879] stands 1.46; under `CN1CC[C@H](c2c(O)cc(O)c3c(=O)cc(-c4ccccc4Cl)oc23)[C@H](O)C1` [Flavopiridol HCl], 3.15; under `COc1ncc(-c2ccc3nccc(-c4ccnnc4)c3c2)cc1NS(=O)(=O)c1ccc(F)cc1F`, 3.16.
With `C[C@@H](NCCCc1cccc(C(F)(F)F)c1)c1cccc2ccccc12` [Cinacalcet HCl], the Euclidean distance came out at 1.57.
`CO[C@@H]1[C@H](OC(=O)/C=C/C=C/C=C/C=C/C(=O)O)CC[C@]2(CO2)[C@H]1[C@@]1(C)O[C@@H]1CC=C(C)C` [Fumagillin] showed an Euclidean distance of 2.91.
Molecule `O=c1[nH]c(=O)n([C@H]2C[C@H](O)[C@@H](CO)O2)cc1C(F)(F)F` [Trifluridine] displayed an Euclidean distance of 3.28.
Regarding `O=C(Nc1ccccc1)Nc1ccc(-c2ccc(C(=O)[C@@H]3CCC[C@H]3C(=O)O)cc2)cc1`, the Euclidean distance worked out at 0.898.
In turn, `N#Cc1cc(CN2CCC(Nc3ncnc4sc(Cl)cc34)CC2)ccc1F` showed an Euclidean distance of 1.39.
In the case of `COc1ccc(C2=N[C@@H](c3ccc(Cl)cc3)[C@@H](c3ccc(Cl)cc3)N2C(=O)N2CCNC(=O)C2)c(OC(C)C)c1` [Nutlin-3], the Euclidean distance was determined as 3.54.
`O=NN(CCCl)C(=O)NCCCl` [Carmustine] yielded an Euclidean distance of 0.741.
The same measure, in the same setting: under `C=CC(=O)N1CC[C@H](n2nc(C#Cc3cc(OC)cc(OC)c3)c3c(N)ncnc32)C1` stands 1.47; under `Cc1cc(OCc2nnc(SC3CCCC3)n2-c2cccnc2)ccc1-c1ccc(S(C)(=O)=O)cc1`, 3.4.
On to `C=CCc1cccc(/C=N/NC(=O)CN2CCN(Cc3ccccc3)CC2)c1O`, for which the Euclidean distance amounted to 2.14.
The molecule `NC(=O)N1CCC(CC(=O)N2CCC([C@H]3c4ncc(Br)cc4CCc4cc(Cl)cc(Br)c43)CC2)CC1` [Lonafarnib] returned an Euclidean distance of 1.63.
As to `COC(=O)CCC(=O)CN` [Methyl Aminolevulinate Hydrochloride], the Euclidean distance is 0.774.
The molecule `O=C1N=C(O)NC1(c1ccccc1)c1ccccc1` [Phenytoin sodium] had an Euclidean distance of 0.743.
Same read-out and setting: under `O=C1OC(CN2CCOCC2)CN1/N=C/c1ccc([N+](=O)[O-])o1` (stereo not drawn) [Furaltadone HCl] stands 1.35; under `CNC(=O)c1cc(Oc2ccc3nc(N[C@@H]4CCCC[C@H]4O)sc3c2)ccn1`, 1.04; under `Cc1cnc(NC(=O)C2=C(O)c3ccccc3S(=O)(=O)N2C)s1` [Meloxicam], 0.746.
On the same count and under the same terms, under `CN(C)CCCOc1nn(Cc2ccccc2)c2ccccc12` [Benzydamine HCl] stands 0.962; under `O=C(NCCCNc1nc(Nc2cccc(NC(=O)N3CCCC3)c2)ncc1I)c1cccs1`, 4.29.
In the case of `N[C@@H](C(=O)N[C@@H]1C(=O)N2C(C(=O)O)=C(Cl)CS[C@H]12)c1ccccc1` [Cefaclor], the Euclidean distance stood at 0.817.
For the molecule `Cc1[nH]nc2ccc(-c3cncc(OC[C@@H](N)Cc4ccccc4)c3)cc12`, the Euclidean distance came to 4.28.
`O=C1Nc2ccccc2/C1=C1/Nc2ccccc2C1=O` [Indirubin] came in with an Euclidean distance of 1.12.
Molecule `N[C@@H](CCC(=O)O)C(=O)O` [(S)-Glutamic acid] gave an Euclidean distance of 0.982.
The molecule `CC(=O)NS(=O)(=O)c1ccc(N)cc1` [Sulfacetamide sodium salt hydrate] displayed an Euclidean distance of 0.692.
Same read-out and setting: under `Cc1cc(-c2ccccc2)nnc1NCCN1CCOCC1` [Minaprine dihydrochloride] stands 1.02; under `COc1cc2c(cc1OC)[C@@H]1Cc3ccc(OC)c(OC)c3CN1CC2` [Rotundine], 0.769.
`NC(=O)NC1NC(=O)NC1=O` (stereo not drawn) [Allantoin] came in with an Euclidean distance of 0.693.
For `O=C(Nc1ccccc1)c1cc([N+](=O)[O-])ccc1Cl`, the Euclidean distance stood at 0.897.
